Assay results taken from PubChem BioAssay (NCATS).
Results filed as inconclusive are left out. Values without a mark were called inactive. Activity calls are given as the source filed them. The call rests on the fitted dose curve; in most records, active means well fitted cell-killing curve with a large enough effect; inconclusive means small, poorly fitted or top-dose-only effect, or effect the other way; inactive means flat fitted curve, though single readings scatter.

assay: MultiTox-Fluor Cytotoxicity Assay - LYMP1-002 - Live Cells (AID 955); conditions: LYMP1-002 lymphoblastoid live-cell protease fluorescence viability; series mostly up to 46.1 µM; viability change, negative = cytotoxic: at the top concentration
From the text: NIH Chemical Genomics Center [NCGC]
NIH Molecular Libraries Screening Centers Network [MLSCN]
National Institutes of Environmental Health Sciences [NIEHS]
National Toxicology Program [NTP]
We have developed a 1536-well cell-based assay for quantitative high throughput screening (qHTS) against a number of cell lines to determine in vitro cytotoxicity of small molecules. This particular assay uses a human lymphoblastoid cell line (LYMP1-002) purchased from Coriell Institute.
NCGC Assay Protocol Summary:
The MultiTox-Fluor Cytotoxicity Assay (Promega) is a homogeneous method to simultaneously measure the relative number of live and dead cells in culture by detecting changes in cell membrane integrity. There are two fluorogenic peptide substrates in the assay reagent. Viable cells are determined when the cell-permeant substrate (GF-AFC) enters the cell and is cleaved by protease from live cells resulting in liberated fluorophore. This live-cell protease activity restricted to viable cells is proportional to cell number. The dead cells are determined by using fluorogenic cell-impermeant peptide substrate (bis-AAF-R110) which cleaved by dead cell proteases leaking from damaged cell membrane.
Using the MultiTox-Fluor Cytotoxicity Assay, the relative number of live cells was measured in the lymphoblastoid cell line with complete culture medium following compound treatment for 16 hours. The assay was performed in opaque black Kalypsys 1536-well plates. In the screen, tetraoctylammonium bromide was used as positive control. Library compounds were measured for their ability to cause acute toxicity in the cell line, as reflected by a decrease in live cell protease activity, in a concentration-dependent manner. […] AC50 values were determined from concentration-response data modeled with the standard Hill equation.
qHTS protocol for MultiTox-Fluor Cytotoxicity assay
[Step] [Parameter] [Value] [Description]
1. Reagent; 5 uL; 2500 lymphoblastoid cells/well
2. Time; 5 hr; 37 C incubation
4. Controls; 23 nL; Tetraoctylammonium bromide 6.4pM to 92 uM
5. Time; 16 hr; 37 C incubation
6. Reagent; 5 uL; MuliTox-Fluor Assay reagent
7. Time; 60 min; Room Temperature
8. Detection; live-cell fluorescence (Ex/Em=405/510); EnVision plate reader
Keywords: cell viability, cytotoxicity, lymphoblastoid cell line, fluorescence, NTPHTS, NTPHTS_NCGC, NIEHS, EPA, DSSTox, MLSMR, MLSCN, NIH Roadmap, qHTS, NCGC
On the % scale 0 is the no-effect control and ±100 the full control effect; potency means the concentration at half of the fitted maximal effect.

SMILES | viability change, negative = cytotoxic [%] | Potency
Nc1ccc(N=Nc2ccccc2)c(N)n1 | -11.9 | 
O=P(O)(O)O | 9.55 | 
C[C@H](CCC(=O)O)[C@H]1CC[C@H]2[C@@H]3CC[C@@H]4C[C@H](O)CC[C@]4(C)[C@H]3C[C@H](O)[C@]12C | 0.639 | 
CCCCC | 1.19 | 
Nc1ncnc2c1ncn2[C@H]1CC[C@@H](CO)O1 | -5.8 | 
Nc1nccs1 | 7.41 | 
CC/C=C\C/C=C\C/C=C\CCCCCCCC(=O)O | 1.78 | 
ClC(Cl)Cl | 3 | 
CC1=CCC2CC1C2(C)C (stereo unspecified) | -0.716 | 
OC[C@H]1O[C@@H]2O[C@H]3[C@H](O)[C@@H](O)[C@@H](O[C@H]4[C@H](O)[C@@H](O)[C@@H](O[C@H]5[C@H](O)[C@@H](O)[C@@H](O[C@H]6[C@H](O)[C@@H](O)[C@@H](O[C@H]7[C@H](O)[C@@H](O)[C@@H](O[C@H]1[C@H](O)[C@H]2O)O[C@@H]7CO)O[C@@H]6CO)O[C@@H]5CO)O[C@@H]4CO)O[C@@H]3CO | -6.38 | 
CO/N=C(/C(=O)N[C@@H]1C(=O)N2C(C(=O)O)=C(COC(N)=O)CS[C@H]12)c1ccco1 | -0.0751 | 
COC(=O)c1ccccc1O | 8.98 | 
NC(N)=O | -0.747 | 
CC[C@H]1OC(=O)[C@H](C)[C@@H](O[C@H]2C[C@@](C)(OC)[C@@H](O)[C@H](C)O2)[C@H](C)[C@@H](O[C@@H]2O[C@H](C)C[C@H](N(C)C)[C@H]2O)[C@](C)(O)C[C@@H](C)CN(C)[C@H](C)[C@@H](O)[C@]1(C)O | 0.339 | 
C[C@H](CCC(=O)O)[C@H]1CC[C@H]2[C@@H]3[C@H](O)C[C@@H]4C[C@H](O)CC[C@]4(C)[C@H]3C[C@H](O)[C@]12C | -1.35 | 
NCCN | 2.11 | 
OCc1ccccc1 | 4.22 | 
Oc1ccc(/C=C/c2cc(O)cc(O)c2)cc1 | -13.6 | 

SMILES | viability change, negative = cytotoxic [%] | Potency
Oc1cccc(O)c1O | -1.11 | 
OCl | -1.53 | 
C=C1C(CCl)(CCl)C2(Cl)C(Cl)C(Cl)C1(Cl)C2(Cl)Cl (stereo unspecified) | -19.9 | 
Cc1ncc[nH]1 | -6.48 | 
O.O.O.O.O.O.O.O=S(=O)([O-])[O-].[Co+2] | -3.89 | 
OB(O)O | 5.53 | 
CCCCO |  | inactive
[O-][N+](=Nc1ccccc1)c1ccccc1 | -5.43 | 
C/C=C/C=C/C(=O)O | 2.73 | 
OCC(O)CO |  | inactive
Cc1ccc(S(=O)(=O)O)cc1C | 3.73 | 
CO | -0.767 | 
c1ccc2ccccc2c1 | 3.52 | 
CC1=CC(=O)NS(=O)(=O)O1 | 2.17 | 
CCOC(C)OCC | 4.03 | 
C[C@H]1O[C@@H](O[C@H]2[C@@H](O)C[C@H](O[C@H]3[C@@H](O)C[C@H](O[C@H]4CC[C@@]5(C)[C@H](CC[C@@H]6[C@@H]5C[C@@H](O)[C@]5(C)[C@@H](C7=CC(=O)OC7)CC[C@]65O)C4)O[C@@H]3C)O[C@@H]2C)C[C@H](O)[C@@H]1O |  | 501 nM (active)
CC(C)O | -12.7 | 
CC(C)(C)CC(C)(C)c1ccc(OCCO)cc1 | -11.9 | 
